For 21 compounds, outcome, Potency and activity change, negative = cytotoxicity results are on record in PubChem BioAssay (NCATS).

Molecules are shown by their SMILES. Results filed as inconclusive are left out. Unmarked numbers belong to inactive results. The source made the active and inactive calls. The call rests on the fitted dose curve; in most records, active means well fitted curve in the direction sought with a large enough effect; inconclusive means small, poorly fitted or top-dose-only effect, or another doubt; inactive means no such curve, though single readings can be large; an effect the other way counts as inactive or inconclusive. Where a SMILES comes first, the peptide text is derived from it.

Assay [1] in a line: P-glycoprotein substrates identified in KB-3-1 adenocarcinoma cell line, qHTS therapeutic library screen (AID 1346986). Further: nearly all actives have a fitted effect of over 60% in size. The note with it: KB-3-1 parental cells viability, CellTiter-Glo, 72 h; series mostly up to 44.5 µM. Put shortly:
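Compounds were tested in dose-response against KB-3-1 and KB-8-5-11 cells at 37 degree C for 72 h, and viability was measured by luminescence. AC50 values came from curve fitting with class-based activity calls.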

The nature of assay [2]: P-glycoprotein substrates identified in KB-8-5-11 adenocarcinoma cell line, qHTS therapeutic library screen (AID 1346987). Further: nearly all actives have a fitted effect of over 65% in size. On activity change, negative = cytotoxicity: on the % scale 0 is the no-effect control and ±100 the full control effect. The note with it: KB-8-5-11 (P-gp overexpressing) viability, CellTiter-Glo, 72 h; series mostly up to 44.5 µM. Put shortly: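 KB-8-5-11: colchicine-selected sub-line of KB-3-1 over-expressing P-gp; assay medium lacked colchicine. 72 h drug exposure at 37 degree C, CellTiter-Glo.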
For orientation: In qHTS, concentration-response curves come from the screen itself.

For `C[C@@H]1O[C@@H](O[C@H]2[C@H](O[C@H]3[C@H](O[C@H]4CC[C@@]5(C)C(CC[C@]6(C)C5CC=C5[C@@H]7CC(C)(C)CC(=O)[C@]7(C)CC[C@]56C)[C@@]4(C)CO)O[C@H](C(=O)O)[C@@H](O)[C@@H]3O)O[C@H](CO)[C@H](O)[C@@H]2O)[C@H](O)[C@H](O)[C@H]1O` (some centres not stated), the outcome in assay [1] and in assay [2] was “inactive [at 9.29 µM]” in each case.
On to `CC(=O)OCC1OC(O[C@H]2CC[C@@]3(C)C(CC[C@]4(C)C3CC=C3[C@@H]5CC(C)(C)CC[C@]5(C(=O)O)CC[C@]34C)[C@]2(C)CO)C(O)C(O)C1OC1OC(C)C(O)C(OC2OCC(O)C(O)C2O)C1O` (some centres not stated), for which the outcome in assay [1] and in assay [2] was “inactive [at 9.29 µM]” in each case.
As to `COC(=O)c1[nH]c(=O)c2ccccc2c1-c1ccc[nH]1`, the Potency entry in assay [1] and in assay [2] was “inactive” in each case.
In the case of `CC(=O)OC[C@@]12C(=O)C[C@@H](C)[C@]3(C[C@@H](c4ccoc4)OC3=O)[C@H]1CC[C@H](OC(C)=O)[C@]21CO1`, the Potency entry in assay [1] and in assay [2] was “inactive” throughout.
As to `C[C@]1(OC(=O)/C=C\c2ccc(O)cc2)C[C@@H](O)[C@]2(O)C=CO[C@@H](O[C@@H]3O[C@H](CO)[C@@H](O)[C@H](O)[C@H]3O)C12` (some centres not stated), the Potency result in assay [1] and in assay [2] was “inactive” throughout.
Regarding `O=C(C[C@@H]1C(C(=O)O)=CO[C@@H](O[C@@H]2O[C@H](CO)[C@@H](O)[C@H](O)[C@H]2O)/C1=C\CO)OCCc1ccc(O)cc1`, the Potency result in assay [1] and in assay [2] was “inactive” each time.
On to `OCC1=C[C@@H](O)[C@@H]2C=CO[C@@H](O[C@@H]3O[C@H](CO)[C@@H](O)[C@H](O)[C@H]3O)[C@H]12`, for which the Potency entry in assay [1] and in assay [2] was “inactive” throughout.
In the case of `O=C(c1ccc(Cl)c([N+](=O)[O-])c1)N1CCN(c2ccccc2F)CC1`, the Potency result in assay [1] and in assay [2] was “inactive” each time.
As to `COC1OC(=O)C2=C1C1(C)CCCC(C)(C)C1CC2O` (configuration not stated), the Potency result in assay [1] and in assay [2] was “inactive” in each case.
As for `CC(C)=CC1C[C@](C)(O)[C@@H]2[C@H]3CCC4[C@@]5(C)CC[C@H](O[C@@H]6OC[C@H](O)[C@H](O[C@@H]7O[C@H](CO[C@@H]8O[C@H](CO)[C@@H](O)[C@H](O)[C@H]8O)[C@@H](O)[C@H](O)[C@H]7O)[C@H]6O[C@@H]6O[C@@H](C)[C@H](O)[C@@H](O)[C@H]6O)C(C)(C)[C@@H]5CC[C@@]4(C)[C@@]34CO[C@@]2(C4)O1` (some centres not stated), the outcome in assay [1] is “inactive [at 9.29 µM]”. Also, in assay [2], the activity change, negative = cytotoxicity was 9.35% [at 9.29 µM].
Take `CC1=C(CO)C2(C)CCCC(C)(C)C2C(O)C1O` (configuration not stated): the Potency entry in assay [1] and in assay [2] was “inactive” in each case.
Take `CC(=O)O[C@@H]1[C@H](O[C@@H]2O[C@H](CO)[C@@H](O)[C@H](O)[C@H]2O)[C@@H](O[C@@H]2O[C@@H](C)[C@H](O)[C@@H](O[C@@H]3O[C@H](CO)[C@@H](O)[C@H](O)[C@H]3O)[C@H]2O)[C@H](OC(=O)[C@]23CCC(C)(C)C[C@H]2C2=CCC4[C@@]5(C)C[C@H](O)[C@H](O[C@@H]6O[C@H](C(=O)O)[C@@H](O)[C@H](O)[C@H]6O)[C@@](C)(C(=O)O)C5CC[C@@]4(C)[C@]2(C)CC3)O[C@@H]1C` (some centres not stated): the outcome in assay [1] is “inactive [at 9.29 µM]”. Further, the activity change, negative = cytotoxicity in assay [2] was 8.71% [at 9.29 µM].
For `O=C(/C=C/c1ccc(O)cc1)OC[C@H]1O[C@H](O[C@@]2(CO)O[C@@H](CO)[C@H](O)[C@H]2O)[C@H](O)[C@@H](O)[C@@H]1O`, the Potency entry in assay [1] and in assay [2] was “inactive” each time.
As for `CC1(C)C2CCC1(C)C(OC(=O)C(O)(CC(=O)O)CC(=O)O)C2` (configuration not stated), the Potency entry in assay [1] and in assay [2] was “inactive” throughout.
With `Nc1ncnc2c1ncn2[C@H]1O[C@@H](C(=O)N2CCN(CC(=O)Nc3cccc4c3CNC4=O)CC2)[C@H](O)[C@@H]1O`, the Potency result in assay [1] and in assay [2] was “inactive” each time.
Take `O=C(O)C(Cc1ccccc1)NC(=O)C1CCCN1` (stereo not drawn) (H-Pro-Phe-OH; configuration not given here): the Potency entry in assay [1] and in assay [2] was “inactive” throughout.
In the case of `COc1ccnc2[nH]cc(C(=O)C(=O)N3CCN(C(=O)c4ccccc4)CC3C)c12` (configuration not stated), the Potency entry in assay [1] and in assay [2] was “inactive” throughout.
With `NC(Cc1c[nH]c2ccc(O)cc12)C(=O)O` (configuration not stated), the Potency result in assay [1] and in assay [2] was “inactive” throughout.
With `CCC(C)/C=C(C)/C=C/C1=CC2=C(Cl)C(=O)C(C)(O)C(=O)C2(O)C(OC)O1` (configuration not stated), the Potency entry in assay [1] and in assay [2] was “inactive” throughout.
`CC(C)(O)C(O)C(=O)OCc1ccc(O[C@@H]2O[C@H](CO)[C@@H](O)[C@H](O)[C@H]2O)cc1` (some centres not stated): the Potency result in assay [1] and in assay [2] was “inactive” throughout.
As for `COc1cc(/C=C/CO[C@@H]2O[C@H](CO)[C@@H](O)[C@H](O)[C@H]2O)cc(OC)c1O[C@@H]1O[C@H](CO)[C@@H](O)[C@H](O)[C@H]1O`, the Potency entry in assay [1] and in assay [2] was “inactive” in each case.
